Test results as given in the supplement of paper PMC10338343.
± gives the standard deviation.

Experiments:
[1] = system: MILI (PIWIL2) piRISC loaded with piRNA #1 (26 nt); test: pre-steady-state target cleavage rate (min^-1); guide: piRNA #1 5'p-UGAGGUAGUAGGUUGUAUAGUAUCCA; higher = faster piRNA-guided slicing of the target; conditions: auxiliary factor: 500 nM mouse GTSF1
Procedure, shortened: (§1)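 The method was Cleave-'n-Seq, in which uncleaved targets from a transcribed, DNA-blocked target RNA library were sequenced after exposure to active affinity-purified piRISC carrying one synthetic guide, with or without GTSF1 partner protein. Reactions contained 0.1 nM library, 1 nM piRISC and, where present, 500 nM GTSF1 in HEPES–potassium acetate buffer at 33 °C for 0–8 or 0–960 min. Reads were normalised to depth and to weakly complementary targets, three trials were pooled, and k3 was capped at 0.0001 min^-1. The pre-steady-state cleavage rate came from a burst-and-steady-state fit.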

[2] = system: EfPiwi piRISC loaded with piRNA #1 (26 nt); test: pre-steady-state target cleavage rate (min^-1); auxiliary factor: 500 nM Ephydatia muelleri Gtsf1; guide: piRNA #1 5'p-UGAGGUAGUAGGUUGUAUAGUAUCCA; MIWI and MILI are mouse PIWI proteins and EfPiwi is from a freshwater sponge; tags in brackets are library labels; higher = faster piRNA-guided slicing of the target
Procedure, shortened: as §1

GGAGAGGAUACUAUACAACCUACUUACCUCA
pre-steady-state target cleavage rate [1]: 0.162 ± 0.015
pre-steady-state target cleavage rate [2]: 0.00951 ± 0.004

GGAGACCAAACUAUACAACGUACUACCUCA
pre-steady-state target cleavage rate [1]: 0.0124 ± 0.0071
pre-steady-state target cleavage rate [2]: 0.00528 ± 0.0034

GGAGACGAUACUAUACAUCCUACUACCUGA
pre-steady-state target cleavage rate [1]: 0.237 ± 0.031
pre-steady-state target cleavage rate [2]: 0.00464 ± 0.0014

GGAGACGAUACUAUACAACCAUACUACCUCA
pre-steady-state target cleavage rate [1]: 0.00651 ± 0.0034
pre-steady-state target cleavage rate [2]: 0.00938 ± 0.0047

GGAGACCAUACUAUACAAGCUACUACGUCA
pre-steady-state target cleavage rate [1]: 0.139 ± 0.022
pre-steady-state target cleavage rate [2]: 0.00359 ± 0.0023

GGAGACGAUACUAGACAACCUACUACCUCA
pre-steady-state target cleavage rate [1]: 0.171 ± 0.013
pre-steady-state target cleavage rate [2]: 0.00452 ± 0.0029

GGAGAGGUUACUAUACAACCUACUUCCUCA
pre-steady-state target cleavage rate [1]: 0.00348 ± 0.0029
pre-steady-state target cleavage rate [2]: 0.0033 ± 0.002

GGAGACGAUACUAAACAACCUACUUCCUCA
pre-steady-state target cleavage rate [1]: 0.0843 ± 0.021
pre-steady-state target cleavage rate [2]: 0.00245 ± 0.0022

GGAGUGGAUACUAUACUACCUACUACCUCA
pre-steady-state target cleavage rate [1]: 0.196 ± 0.0088
pre-steady-state target cleavage rate [2]: 0.00816 ± 0.0037

GGAGAGGAUACUUACAACCUACUACCUCA
pre-steady-state target cleavage rate [1]: 0.125 ± 0.012
pre-steady-state target cleavage rate [2]: 0.00543 ± 0.0036

GGAGACCAUACUAUACAACCUACUAGCCUCA
pre-steady-state target cleavage rate [1]: 0.176 ± 0.024
pre-steady-state target cleavage rate [2]: 0.00697 ± 0.0031

GGAGACCAUACUAUACAACCUACAUCCUCA
pre-steady-state target cleavage rate [1]: 0.1 ± 0.014
pre-steady-state target cleavage rate [2]: 0.00325 ± 0.0028

GGAGACGAUACAAUACAACCUACUACGUCA
pre-steady-state target cleavage rate [1]: 0.102 ± 0.015
pre-steady-state target cleavage rate [2]: 0.00361 ± 0.0032

GGAGAGGAUACUAUGCAACCUACUACCUCA
pre-steady-state target cleavage rate [1]: 0.214 ± 0.011
pre-steady-state target cleavage rate [2]: 0.242 ± 0.091

GGAGACGAUACUGAUACAACCUACUACCUCA
pre-steady-state target cleavage rate [1]: 0.203 ± 0.018
pre-steady-state target cleavage rate [2]: 0.00712 ± 0.0036

GGAGACCAUUCUAAACAACCUACUACCUCA
pre-steady-state target cleavage rate [1]: 0.0936 ± 0.012
pre-steady-state target cleavage rate [2]: 0.00894 ± 0.0049

GGAGUGGAUACUAUACAACGCUACUACCUCA
pre-steady-state target cleavage rate [1]: 0.0044 ± 0.0029
pre-steady-state target cleavage rate [2]: 0.00636 ± 0.003

GGAGACCUAAUAUACAACCUACUACCUCA
pre-steady-state target cleavage rate [1]: 0.0727 ± 0.014
pre-steady-state target cleavage rate [2]: 0.0061 ± 0.0043

GGAGACCGUACUAUACAACCUACUACCUCA
pre-steady-state target cleavage rate [1]: 0.157 ± 0.021
pre-steady-state target cleavage rate [2]: 0.156 ± 0.049

GGAGAGGAUACUAAACAACCUACUACCACA
pre-steady-state target cleavage rate [1]: 0.108 ± 0.011
pre-steady-state target cleavage rate [2]: 0.00277 ± 0.002

GGAGAGGAUACUAUACAACCAUACUACCUCA
pre-steady-state target cleavage rate [1]: 0.00709 ± 0.0019
pre-steady-state target cleavage rate [2]: 0.00323 ± 0.0026

GGAGACCUAACUAUACAACCUACUACCUCU [g2:g21:cont:t1U]
pre-steady-state target cleavage rate [1]: 0.152 ± 0.025
pre-steady-state target cleavage rate [2]: 0.915 ± 0.29

GGAGACGAUACUAUACAACCUACACCUCA
pre-steady-state target cleavage rate [1]: 0.00588 ± 0.0025
pre-steady-state target cleavage rate [2]: 0.00474 ± 0.0027

GGAGACGAUAGUUUACAACCUACUACCUCA
pre-steady-state target cleavage rate [1]: 0.129 ± 0.01
pre-steady-state target cleavage rate [2]: 0.0165 ± 0.0088

GGAGACCUAUCUUUACAACCUACUACCUCA
pre-steady-state target cleavage rate [1]: 0.063 ± 0.0089
pre-steady-state target cleavage rate [2]: 0.0058 ± 0.0037

GGAGACCUUACUAUACAACCUUCUACCUCA
pre-steady-state target cleavage rate [1]: 0.00711 ± 0.0021
pre-steady-state target cleavage rate [2]: 0.00767 ± 0.0037

GGAGUCGAUACUAUACAACCUACAACCUCA
pre-steady-state target cleavage rate [1]: 0.0405 ± 0.0054
pre-steady-state target cleavage rate [2]: 0.00324 ± 0.0017

GGAGACCUUACUAUACAACGUACUACCUCA
pre-steady-state target cleavage rate [1]: 0.0177 ± 0.0026
pre-steady-state target cleavage rate [2]: 0.00318 ± 0.0019

GGAGACCAUACUAUACAGCCUACUACCUCA
pre-steady-state target cleavage rate [1]: 0.157 ± 0.02
pre-steady-state target cleavage rate [2]: 0.16 ± 0.053

GGAGAGGAUACUCUACAACCUACUACCUCA
pre-steady-state target cleavage rate [1]: 0.204 ± 0.013
pre-steady-state target cleavage rate [2]: 0.00431 ± 0.0033

GGAGACGAUUCUAUACAACCUAGUACCUCA
pre-steady-state target cleavage rate [1]: 0.07 ± 0.011
pre-steady-state target cleavage rate [2]: 0.00392 ± 0.0022

GGAGACGUAUCUAUACAACCUACUACCUCA
pre-steady-state target cleavage rate [1]: 0.156 ± 0.015
pre-steady-state target cleavage rate [2]: 0.00913 ± 0.0041

GGAGAGGAUACUAUACAACCUUCUACCACA
pre-steady-state target cleavage rate [1]: 0.00472 ± 0.0023
pre-steady-state target cleavage rate [2]: 0.00468 ± 0.0021

GGAGUGGAUACUAUCACAACCUACUACCUCA
pre-steady-state target cleavage rate [1]: 0.199 ± 0.013
pre-steady-state target cleavage rate [2]: 0.0265 ± 0.011

GGAGACCAUACUAUACAACCUACUACCUUCA
pre-steady-state target cleavage rate [1]: 0.2 ± 0.018
pre-steady-state target cleavage rate [2]: 0.0679 ± 0.02

GGAGACGAUACUAUACAACCUACAACCUCA
pre-steady-state target cleavage rate [1]: 0.142 ± 0.019
pre-steady-state target cleavage rate [2]: 0.00407 ± 0.0013

GGAGAGGAUACUAUCACAACCUACUACCUCA
pre-steady-state target cleavage rate [1]: 0.136 ± 0.011
pre-steady-state target cleavage rate [2]: 0.0777 ± 0.031

GGAGACGAUUCUAUACAACCUACUACCACA
pre-steady-state target cleavage rate [1]: 0.219 ± 0.015
pre-steady-state target cleavage rate [2]: 0.00382 ± 0.0024

GGAGACCAAACUAUUCAACCUACUACCUCA
pre-steady-state target cleavage rate [1]: 0.217 ± 0.047
pre-steady-state target cleavage rate [2]: 0.00445 ± 0.004

GGAGACCAUACUAUACAACCUACUUGCUCA
pre-steady-state target cleavage rate [1]: 0.13 ± 0.032
pre-steady-state target cleavage rate [2]: 0.00354 ± 0.002

GGAGACCAUACGUAUACAACCUACUACCUCA
pre-steady-state target cleavage rate [1]: 0.212 ± 0.035
pre-steady-state target cleavage rate [2]: 0.159 ± 0.064

GGAGACCAUACUUUACAACCUACUUCCUCA
pre-steady-state target cleavage rate [1]: 0.0695 ± 0.018
pre-steady-state target cleavage rate [2]: 0.00404 ± 0.0039

GGAGAGGAUACUAUACAACCUCCUACCUCA
pre-steady-state target cleavage rate [1]: 0.0496 ± 0.0063
pre-steady-state target cleavage rate [2]: 0.0065 ± 0.0026

GGAGAGGAUACAAUACUACCUACUACCUCA
pre-steady-state target cleavage rate [1]: 0.154 ± 0.013
pre-steady-state target cleavage rate [2]: 0.00424 ± 0.0028

GGAGUGGAUACUAUACAAGGUACUACCUCA
pre-steady-state target cleavage rate [1]: 0.0661 ± 0.0076
pre-steady-state target cleavage rate [2]: 0.00342 ± 0.0019

GGAGAGGAUACUAUACAAGGUACUACCUCA
pre-steady-state target cleavage rate [1]: 0.0284 ± 0.0051
pre-steady-state target cleavage rate [2]: 0.00404 ± 0.0023

GGAGAGGAUACUAUACAACUUACUACCUCA
pre-steady-state target cleavage rate [1]: 0.0186 ± 0.0027
pre-steady-state target cleavage rate [2]: 0.0083 ± 0.0042

GGAGUGGAUACUAUACAACCGUACUACCUCA
pre-steady-state target cleavage rate [1]: 0.00369 ± 0.0022
pre-steady-state target cleavage rate [2]: 0.00658 ± 0.0027

GGAGAGGAUACUAUACAACCUACUACAUCA
pre-steady-state target cleavage rate [1]: 0.0431 ± 0.0077
pre-steady-state target cleavage rate [2]: 0.00573 ± 0.0027

GGAGUGGAUGCUAUACAACCUACUACCUCA
pre-steady-state target cleavage rate [1]: 0.152 ± 0.022
pre-steady-state target cleavage rate [2]: 0.0921 ± 0.046

GGAGAGGAUAGUAUACAACCUUCUACCUCA
pre-steady-state target cleavage rate [1]: 0.00649 ± 0.004
pre-steady-state target cleavage rate [2]: 0.00304 ± 0.0024

GGAGACGAUACUAUACAAGCUACUAGCUCA
pre-steady-state target cleavage rate [1]: 0.0998 ± 0.024
pre-steady-state target cleavage rate [2]: 0.00375 ± 0.0019

GGAGACCAUACUAUACAACCUUCUACCUCA
pre-steady-state target cleavage rate [1]: 0.00761 ± 0.0026
pre-steady-state target cleavage rate [2]: 0.00625 ± 0.0028

GGAGAGGAUACUAAACAACCUAGUACCUCA
pre-steady-state target cleavage rate [1]: 0.00823 ± 0.004
pre-steady-state target cleavage rate [2]: 0.00257 ± 0.002
